This is a sample that favours compounds with a hit; in the whole collection about 3.7% have one here.
A549 viability – counter-screen for Nrf2 inhibitors: cytotoxicity in A549 cells. A549 ARE-Fluc cells, CellTiter-Fluor viability, 18-24 h. Potency, µM (doses to about 46 µM), for inactives: top-dose activity change, negative = cytotoxicity, actives largely listed as inhibitors. actives 0.16% (n = 390,000). AID 504648; further: on the % scale 0 is the no-effect control and ±100 the full control effect
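A549 ARE_Fluc cells in 5% FBS OPTI-MEM were exposed to compounds in concentration-response for 18-24 h at 37 deg C. Viability was read by CellTiter-Fluor fluorescence (Ex 405/Em 525) after 30 min, before the luciferase read.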
Nrf2 ARE act – activators of Nrf2 (ARE) signaling. Potency, µM (series often up to 46.1 µM), for inactives: at the highest dose activation, most hits filed as activators. actives 0.31% (n = 410,000). AREc32 ARE-luciferase reporter (MCF7-derived line), luminescence, 24 h. AID 624171; further: % of control where 0% means no effect; nearly all actives have a fitted effect of over 65% in size
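ARE activation measured as luciferase luminescence (Steady-Glo, 30 min RT) in AREc32_Fluc cells after 24 hr compound exposure at 37 deg C, 5% CO2; cells seeded overnight at 1000/well in OPTI-MEM, 5% FBS.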
ELG1 repair inh – ELG1-dependent DNA repair inhibition | AID 504467 | HEK293T ELG1-luciferase reporter, luminescence, 16 h; DNA damage induced by 5-fluorouridine | actives 2.3% (n = 330,000) | Potency, µM (series often up to 46.1 µM), for the others: at the top dose activity change, negative = inhibition, most hits filed as inhibitors; further: on the % scale 0 is the no-effect control and ±100 the full control effect; nearly all actives have a fitted effect of over 55% in size
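In this reporter screen, reduction of luminescence relative to DMSO vehicle indicated activity. Compounds and 5-fluorouridine were added together to 2,000 cells per well, incubated for 16 hr at 37 °C, then developed with ONE-Glo.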
Nrf2 block – inhibitors of Nrf2 signaling; actives 2.1% (n = 360,000); A549 ARE-Fluc reporter, luciferase luminescence, 18-24 h; Potency, µM (top dose mostly 46 µM), inactives show at the top dose activity change, negative = inhibition, hits mostly inhibitors; AID 504444; further: on the % scale 0 is the no-effect control and ±100 the full control effect; nearly all actives have a fitted effect of over 60% in size
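A549 ARE_Fluc cells (5000/well, 5% FBS OPTI-MEM) pre-incubated 2 h, then treated with compounds 18-24 h at 37C/5% CO2 in concentration-response. CellTiter-Fluor viability read first; BugLite luciferase luminescence after 15 min at room temperature gives Nrf2 activity.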
* marks the source's active call; other numbers are inactive results; ? = inconclusive; . = no result given; [ ] = another dose, or the depositor's remark. The call rests on the fitted dose curve; in most records, active means well fitted curve in the direction sought with a large enough effect; inconclusive means small, poorly fitted or top-dose-only effect, or another doubt; inactive means no such curve, though single readings can be large; an effect the other way counts as inactive or inconclusive. Potency means the concentration at half of the fitted maximal effect.

SMILES	A549 viability	Nrf2 ARE act	ELG1 repair inh	Nrf2 block
COc1ccc(OC)c(S(=O)(=O)N2CCC(C(=O)Nc3cccc(C)c3)CC2)c1	-12%	0%	21µM*	?
CCCCN(C)C(=O)c1ccc2c(c1)N(Cc1ccc(F)cc1)C(=O)c1ccccc1S2(=O)=O	?	7%	.	16µM*
O=C(NCCc1csc(-c2cccnc2)n1)c1ccccc1	8%	-1%	-5%	-7%
CCOc1ccc(-n2c(N)c(C(=O)NCc3ccco3)c3nc4ccccc4nc32)cc1	6%	11µM*	-20%	21%
Clc1cccc(CSc2nncn3c2cc2sccc23)c1	5%	0%	.	?
CC1=C(C(=O)OCCOc2ccccc2)C(c2ccsc2)NC(=O)N1C (stereo not given)	-1%	0%	23µM*	?
COc1ccc(NC(=O)Nc2cccc3c2O[C@H](CN(C)C(=O)Nc2ccc(OC)cc2)[C@@H](C)CN([C@H](C)CO)C3=O)cc1	-4%	1%	9.2µM*	19%
O=C1NC[C@@H](c2ccccc2)OC(=O)[C@@H](Cc2ccc(F)cc2)C/C=C\C[C@@H]1CC(=O)N(CCO)Cc1ccccc1	-29%	1%	21µM*	?
O=[N+]([O-])c1cccc(-c2cn(-c3ccccc3)c(=S)[nH]2)c1	-1%	?	28%	-10%
CC(=O)c1ccc(Cc2ccc(C(C)=O)s2)s1	.	7%	.	.
COc1ccc(-c2cn(-c3ccc(Cl)cc3)c3[n+]2CCCCC3)cc1	4%	0%	12µM*	-10%
Cc1ccccc1OCC(=O)Nc1ccc(N2CCN(C(=O)c3ccco3)CC2)cc1	-23%	3%	21µM*	15µM*
O=C(NCc1cccnc1)c1nn(-c2ccc(F)cc2)nc1CO	3%	3%	.	25%
CN(C)C(=O)/C(=C/c1ccc(-c2cccc([N+](=O)[O-])c2)o1)NC(=O)c1ccccc1	-2%	1%	?	-15%
CC1CCN(C(=O)CN2C(=O)c3cccc4cccc(c34)C2=O)CC1	-2%	11µM*	6%	2%
COc1ccc([C@H]2C[C@@H](n3cc(C4CC4)nn3)[C@H](O)CN2CC2CCCCC2)cc1	.	6%	.	.
CCCCN(C)C(=O)c1sc(=O)n(Cc2ccccc2C#N)c1C	.	-1%	.	.
Cc1ccccc1C(=O)NNC(=S)Nc1cccc(C(F)(F)F)c1	?	-2%	?	12µM*
COc1cc(/C=N/n2cnn(Cc3ccccc3Cl)c2=S)cc(OC)c1OC	-1%	0%	23µM*	-7%
N#Cc1c(Cl)nsc1NC(=O)c1ccccc1	?	3%	2.9µM*	2.6µM*
COc1ccccc1NS(=O)(=O)c1ccc(-c2cnc(C3CC3)o2)cc1	-2%	0%	?	1%
CCOC(=O)c1cccc(NC(=O)C2CCN(S(=O)(=O)c3cccs3)CC2)c1	?	2%	0%	.
COc1ccc(/C(C)=N/NC(=O)c2nnn(-c3nonc3N)c2CN(C)c2ccccc2)cc1	-13%	0%	-4%	16µM*
CCOc1ccc(NC(=S)N(CC)Cc2ccccc2)cc1	.	.	-25%	.
Nc1c(Cl)ncnc1N/N=C/c1ccnc2ccccc12	-5%	4%	24%	10%
SMILES	A549 viability	Nrf2 ARE act	ELG1 repair inh	Nrf2 block
COc1ccc2c(c1)CCc1c(C(=O)Nc3c(C)nn(Cc4ccccc4Cl)c3C)noc1-2	-5%	1%	.	-80%
CCS(=O)(=O)N1CCN(S(=O)(=O)c2ccc3c(c2)OCCO3)CC1	5%	0%	-6%	-11%
CCOC(=O)C1=C(CC)Nc2ccccc2N=C1NC(=O)c1ccc(OC)c(S(=O)(=O)N2CCCCC2C)c1 (stereo not given)	-4%	0%	23µM*	-25%
Fc1ccc(CN2CCN(c3ncnc4scc(-c5ccc(F)cc5)c34)CC2)cc1	-12%	-1%	21µM*	?
CC1=C(C(=O)OCc2ccccc2)C(c2ccccc2OC(F)F)NC(=O)N1 (stereo not given)	-8%	3%	?	23µM*
O=C1c2ccccc2NC(c2ccc(Br)s2)N1O (stereo not given)	-17%	6%	.	18µM*
